Some test systems named below: NCI-H23 lung; NCI-H226 lung; NCI-H322M lung; HOP-62 NSCLC; NCI-H460 lung; HOP-92 NSCLC; NCI-H522 lung; A549/ATCC NSCLC; 786-0 renal; COLO 205 colon; DU-145 prostate; MALME-3M melanoma; MDA-MB-231 breast; RXF 393 renal; SF-268 CNS; SF-295 CNS; SF-539 CNS; UACC-257 melanoma; M14 melanoma; K-562 leukemia.
Holding throughout (experiment): NCI-60 one-dose screen, 48 h (100 = growth as untreated, 0 = no growth, -100 = all killed)
Holding throughout (settings): 10 µM unless noted

Compounds without any hit were thinned out: in the full panel of roughly 83,000, 20% have a hit.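 Negative percent growth values reflect cell death: -40 means 40% of the cells present at the start died, and -100 means all died.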 Values without a mark were called inactive. Active and inactive are the calls of the source. The calls were made as follows: active = growth percent below 10; inactive = the rest.

Turning to `O=C1C=CC(=O)c2c1nc1n2CCCC1`, the growth with NCI-H23 lung was 39.2%; in the assay on NCI-H226 lung, 95%; with NCI-H322M lung, 29.8%; with HOP-62 NSCLC, 80%; with NCI-H460 lung it was 24.6%; with HOP-92 NSCLC it was 132%. For the same molecule, the growth in the assay on NCI-H522 lung was 72.5%; in the assay with A549/ATCC NSCLC it was 41.6%; in the assay on 786-0 renal, 93.3%; with COLO 205 colon, 33.2%; in the assay on DU-145 prostate, 63.2%; in the assay with MALME-3M melanoma, -71.2% (active). Further, the growth in the assay on MDA-MB-231 breast was 89.9%; in the assay on RXF 393 renal, 96.5%; in the assay with SF-268 CNS, 83.5%; in the assay with SF-295 CNS, 95.8%; with SF-539 CNS it was 74.9%; in the assay with UACC-257 melanoma, 84.8%. Further, the growth in the assay on M14 melanoma is 29.9%.

With `CN(CC(=O)N(Cc1ccc(C2CCCCC2)cc1)c1ccc(C(=O)NO)cc1)S(=O)(=O)c1c(F)c(F)c(F)c(F)c1F`, the growth in the assay with NCI-H23 lung is 53.9%; in the assay with NCI-H226 lung, 100%; in the assay on NCI-H322M lung, 90%; in the assay on HOP-62 NSCLC it was 103%; in the assay with NCI-H460 lung, 99.5%; with HOP-92 NSCLC, 95%. Besides, the growth in the assay on NCI-H522 lung was 45.3%; in the assay with A549/ATCC NSCLC, 102%; in the assay on COLO 205 colon, 67.9%; with DU-145 prostate it was 78.3%; in the assay with K-562 leukemia, 20.6%; with MALME-3M melanoma, 86.4%. The growth in the assay with MDA-MB-231 breast is 40.3%; in the assay on RXF 393 renal, 71.2%; with SF-268 CNS it was 87%; with SF-295 CNS, 108%; with SF-539 CNS, 92.7%; in the assay with UACC-257 melanoma, 102%. For the same molecule, the growth with M14 melanoma is 67.9%.

Take `CN1C2CCC1/C(=C\c1ccc(Cl)cc1)C1=C2[C@@H](c2ccc(Cl)cc2)C(C#N)=C(N)O1` (stereo partly specified): the growth was 83.5% with NCI-H23 lung; 88.2% in the assay on NCI-H226 lung; 89.9% in the assay with NCI-H322M lung; 88.9% with HOP-62 NSCLC; 91.6% in the assay with NCI-H460 lung; 70.4% with HOP-92 NSCLC. For the same molecule, the growth with NCI-H522 lung is 78.3%; with A549/ATCC NSCLC it was 83.1%; in the assay with 786-0 renal, 93.2%; in the assay on COLO 205 colon, 87.5%; with DU-145 prostate it was 94.5%; in the assay with MALME-3M melanoma it was 88%. Moreover, the growth in the assay on MDA-MB-231 breast is 104%; with RXF 393 renal, 68.8%; in the assay with SF-268 CNS, 85%; in the assay with SF-295 CNS it was 97.8%; in the assay on SF-539 CNS it was 94.2%; in the assay with UACC-257 melanoma it was 85.9%. Besides, the growth with M14 melanoma is 95.2%.

Turning to `Cc1ccc(Nc2c(C(N)=O)cnc3ccc(-c4csc(N)n4)cc23)cc1`, the growth in the assay on NCI-H23 lung was 88.3%; with NCI-H226 lung, 88.3%; in the assay on NCI-H322M lung it was 108%; in the assay with HOP-62 NSCLC, 96.4%; in the assay with NCI-H460 lung, 100%; in the assay with HOP-92 NSCLC, 90.2%. The growth is 101% in the assay on NCI-H522 lung; 95.4% in the assay on A549/ATCC NSCLC; 101% with 786-0 renal; 96.3% in the assay with COLO 205 colon; 103% in the assay on DU-145 prostate; 113% in the assay on K-562 leukemia. Also, the growth with MDA-MB-231 breast was 98.8%; with RXF 393 renal it was 98.3%; with SF-268 CNS, 106%; with SF-295 CNS it was 98.7%; in the assay with SF-539 CNS, 92%; with UACC-257 melanoma it was 101%. Also, the growth in the assay with M14 melanoma was 98.6%.

As to `NCCN1CCN(c2nccc(-c3ccc4ccccc4c3)n2)CC1`, the growth is 87.2% in the assay with NCI-H23 lung; 81.9% with NCI-H226 lung; 54.4% in the assay with NCI-H322M lung; 74.9% in the assay on HOP-62 NSCLC; 17.6% in the assay on NCI-H460 lung; 27.7% in the assay on HOP-92 NSCLC. Further, the growth in the assay on NCI-H522 lung is 81.3%; with A549/ATCC NSCLC, 52.3%; with 786-0 renal, 47.6%; in the assay with COLO 205 colon it was -78.1% (active); in the assay with DU-145 prostate, 84.6%; in the assay with MALME-3M melanoma, 60.3%. Besides, the growth in the assay on MDA-MB-231 breast was 23.8%; in the assay on RXF 393 renal, 43.1%; with SF-268 CNS, 63.8%; in the assay with SF-295 CNS, 90.1%; in the assay with SF-539 CNS it was -4.96% (active); with UACC-257 melanoma, 68.4%. For the same molecule, in the assay on M14 melanoma, the growth was -66.8% (active).

With `Oc1ccc(Nc2nccc(-c3ccc4ccccc4c3)n2)cc1`, the growth in the assay with NCI-H23 lung is 30.7%; in the assay with NCI-H226 lung, 60.9%; in the assay with NCI-H322M lung it was 44.4%; in the assay on HOP-62 NSCLC it was 36.9%; with NCI-H460 lung it was 14.8%; in the assay with HOP-92 NSCLC it was 89.5%. Further, the growth with NCI-H522 lung was 30.9%; with A549/ATCC NSCLC it was 14.1%; with 786-0 renal it was 40.1%; in the assay with COLO 205 colon, 98%; with DU-145 prostate, 55.5%; with MALME-3M melanoma, 59.8%. Further, the growth in the assay on MDA-MB-231 breast is 30.5%; in the assay with RXF 393 renal it was 60.3%; in the assay on SF-268 CNS it was 47.4%; in the assay with SF-295 CNS, 61.4%; in the assay on SF-539 CNS it was 37%; in the assay with UACC-257 melanoma, 26.7%. The growth in the assay with M14 melanoma is 11.1%.

As for `CN(C)CC(=O)Nc1ccc(Cn2nnc3c2C(=O)c2nnn(Cc4ccc(NC(=O)CN(C)C)cc4)c2C3=O)cc1`, the growth with NCI-H23 lung is -31.7% (active); with NCI-H226 lung it was -56.2% (active); with NCI-H322M lung, -52.6% (active); with HOP-62 NSCLC, -67.4% (active); in the assay with NCI-H460 lung, -3.43% (active); in the assay with HOP-92 NSCLC it was -53.8% (active). In addition, the growth in the assay with NCI-H522 lung is -67% (active); in the assay on A549/ATCC NSCLC it was -59.8% (active); in the assay on 786-0 renal, -76.4% (active); with COLO 205 colon, -80.4% (active); in the assay with DU-145 prostate, -96.2% (active); with MALME-3M melanoma, -81.2% (active). Besides, the growth is -14.2% (active) with MDA-MB-231 breast; -77.4% (active) with RXF 393 renal; -49.1% (active) with SF-268 CNS; -87.4% (active) in the assay with SF-295 CNS; -71.1% (active) with UACC-257 melanoma; -89.4% (active) in the assay with M14 melanoma.

As for `CN(C)CCOc1ccc(-c2nc3ccc(-c4nc5ccc(N6CCN(C)CC6)cc5[nH]4)cc3[nH]2)cc1`, the growth with NCI-H23 lung was 76.9%; in the assay with NCI-H226 lung, 28.7%; in the assay on NCI-H322M lung, 77.8%; with HOP-62 NSCLC, 69.9%; in the assay on NCI-H460 lung, 56%; with HOP-92 NSCLC it was 61.7%. Besides, the growth is 59.9% in the assay with NCI-H522 lung; 64.4% in the assay with A549/ATCC NSCLC; 86.4% in the assay with 786-0 renal; 44.5% with COLO 205 colon; 82.4% with DU-145 prostate; 24.1% in the assay with MALME-3M melanoma. Also, the growth in the assay on MDA-MB-231 breast is 73.4%; in the assay with RXF 393 renal, 48.3%; in the assay with SF-268 CNS it was 65.8%; in the assay with SF-295 CNS it was 54.6%; with SF-539 CNS, 49.8%; in the assay with UACC-257 melanoma, 41.2%. Besides, the growth in the assay with M14 melanoma was 51.3%.
